Rows were chosen to be rich in hits. Some 18% of all compounds tested hit in one or more screens of this group.
TGFb SMAD3 inh – qHTS for Inhibitors of TGF-b; HepG2 CAGA-GFP TGF-b/SMAD3 reporter, GFP fluorescence, 18 h; TGF-beta stimulated, 500 pg/mL final; hit rate 1.2% among 410,000; Potency, µM (doses to about 46.1 µM), for inactives: at the highest dose activity, negative = inhibition, usual class: inhibitors; AID 588855, 2011; note: potency is the fitted concentration of half-maximal effect; % is set by controls: 0 for no effect and ±100 for the full control effect; nearly all actives have a fitted effect of over 65% in size
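TGF-beta reporter screen: HEPG2 CAGA-GFP, 1% FBS, 500 pg/mL TGF-beta final, 18 h; per-cell GFP summed per well; curves fitted and categorized by class.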
TDP1 cell CPT – qHTS for Inhibitors of human tyrosyl-DNA phosphodiesterase 1 (TDP1): qHTS in cells in presence of CPT | chicken DT40 Tdp1-/-;hTDP1 cells + 20 nM CPT, ATP luminescence, 48 h | Potency, µM (highest dose often 46.2 µM), for the others: at the top dose activity change, negative = growth inhibition, hits mostly inhibitors | hit rate 12% among 420,000; note: potency is the fitted concentration of half-maximal effect; % is set by controls: 0 for no effect and ±100 for the full control effect; nearly all actives have a fitted effect of over 55% in size
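Cell growth measured by CellTiter-Glo luminescence after a minimum 48 h, 37 C compound exposure with 20 nM CPT in Tdp1-knockout DT40 cells stably expressing hTDP1, seeded 400/well; qHTS titration format.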
HepG2 tox – qHTS for Inhibitors of TGF-b: Cytotox Counterscreen; HepG2 CAGA-GFP viability, ATP luminescence, 18 h; Potency, µM (series often up to 46.1 µM), for the others: at the top dose activity change, negative = cytotoxicity, hits mostly cytotoxic; hit rate 0.76% among 410,000; note: potency is the fitted concentration of half-maximal effect
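CellTiter-Glo luminescence gave cytotoxicity after 18 hours at 37 degrees C. The cells were HepG2 CAGA-GFP in 1% FBS DMEM, stimulated with 500 pg/mL TGF-beta after compound addition. %Activity was normalised to no-cell wells (complete cell-killing) and DMSO (no toxicity), and curves were fitted and classified.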
IL1B secr inh – qHTS for Inhibitors of Inflammasome Signaling: IL-1-beta AlphaLISA Primary Screen | activity change, % at 57.5 µM | THP-1 LPS/ATP IL-1B secretion, AlphaLISA, 16 h; active compounds read low | hit rate 4.7% among 360,000; in the data active = activity change below about -50%; inconclusive = mostly about -30% to -49%; note: % is set by controls: 0 for no effect and ±100 for the full control effect
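Secreted IL-1B measured by AlphaLISA bead assay after 16 h compound exposure of THP-1 cells; compounds (final up to 57.5 uM) added 1 h before LPS (250 ng/mL) and ATP (1.25 mM) stimulation; lower signal means less secretion.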
TDP1 block – qHTS Assay for Inhibitors of Tyrosyl-DNA Phosphodiesterase (TDP1) | Tyrosyl-DNA phosphodiesterase 1 (Homo sapiens), Q9NUW8 | recombinant TDP1, AlphaScreen DNA substrate cleavage | Potency, µM (series often up to 130 µM), for the others: at the highest dose activity change, negative = inhibition, usual class: inhibitors | hit rate 0.28% among 350,000 | AID 485290, 2010; note: potency is the fitted concentration of half-maximal effect; % is set by controls: 0 for no effect and ±100 for the full control effect; nearly all actives have a fitted effect of over 40% in size
Target sequence (Q9NUW8 whole entry, looked up): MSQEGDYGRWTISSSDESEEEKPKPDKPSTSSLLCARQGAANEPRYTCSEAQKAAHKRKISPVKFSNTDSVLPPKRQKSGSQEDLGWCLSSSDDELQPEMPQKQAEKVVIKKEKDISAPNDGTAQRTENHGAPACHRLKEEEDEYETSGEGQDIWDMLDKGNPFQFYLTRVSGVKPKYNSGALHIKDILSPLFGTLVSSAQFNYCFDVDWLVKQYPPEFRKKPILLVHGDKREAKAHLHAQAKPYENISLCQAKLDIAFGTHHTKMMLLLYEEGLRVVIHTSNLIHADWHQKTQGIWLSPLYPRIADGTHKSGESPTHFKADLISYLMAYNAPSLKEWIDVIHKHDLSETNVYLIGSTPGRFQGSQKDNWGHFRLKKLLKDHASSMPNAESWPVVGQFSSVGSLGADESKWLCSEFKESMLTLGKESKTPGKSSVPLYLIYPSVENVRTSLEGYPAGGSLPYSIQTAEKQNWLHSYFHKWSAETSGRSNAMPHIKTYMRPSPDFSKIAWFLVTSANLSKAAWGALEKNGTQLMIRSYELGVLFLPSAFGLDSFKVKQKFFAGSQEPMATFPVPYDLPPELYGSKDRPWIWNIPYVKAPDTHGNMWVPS
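Steps: enzyme plus compound, 15 min RT; add biotin/phosphotyrosine-FITC oligonucleotide (15 nM final), react 5 min; add donor/acceptor beads (10 ug/ml final), 10 min; read AlphaScreen. Tdp1 at 1 nM final.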
DT40 TDP1 no CPT – qHTS for Inhibitors of human tyrosyl-DNA phosphodiesterase 1 (TDP1): qHTS in cells in absence of CPT. DT40 Tdp1-/- hTDP1 cells, no CPT, ATP luminescence, 48 h. Potency, µM (series often up to 46.2 µM), without a hit: at the highest dose activity change, negative = growth inhibition, most hits filed as inhibitors. hit rate 15% among 420,000; note: potency is the fitted concentration of half-maximal effect; % is set by controls: 0 for no effect and ±100 for the full control effect; nearly all actives have a fitted effect of over 55% in size
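Chicken DT40 Tdp1-/- cells complemented with human TDP1, screened without camptothecin (DMSO vehicle only), 400 cells/well. Compounds pin-transferred, cells incubated at 37 °C for at least 48 hr. Growth read as ATP-dependent luminescence (CellTiter-Glo, 30 min at RT).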
Starred values were filed as active, the others as inactive; u = inconclusive; x = not tested or not shown; [ ] = dose if it differs, or a comment. Unless noted, calls come from the whole dose curve; as a rule, active = well fitted curve in the direction sought with a large enough effect; inconclusive = small, poorly fitted or top-dose-only effect, or another doubt; inactive = no such curve, though single readings can be large; an effect the other way counts as inactive or inconclusive.

SMILES	TGFb SMAD3 inh	TDP1 cell CPT	HepG2 tox	IL1B secr inh	TDP1 block	DT40 TDP1 no CPT
COc1ccc(C(=O)NC(=S)N2CCN(c3ccccc3OC)CC2)cc1	-4%	u	-5%	-23	4%[0.0935 µM]	u
CCN(CC)CCN1C(=O)C2C(C(=O)Nc3cccc(SC)c3)C3C=CC2(O3)C1C(=O)NC1CCCC(C)C1C (stereo not given)	-1%	u	-11%	-29	-16%	u
O=C(CCl)Nc1cccc(-c2cnc3ccccc3n2)c1	7.1µM*	2.9µM*	11µM*	-96*	5%	2.3µM*
CCOc1ccccc1N1CCN(C(=S)NC(=O)C23CC4CC(CC(C4)C2)C3)CC1	u	18µM*	10%	-9	5%	16µM*
CN(C)CCCCCCNc1nccc(N2CCN(C)CC2)n1	3%	10µM*	-38%	x	x	20µM*
CCCCCCNC(=O)O[C@H]1Cn2c(=O)n(CCCCCC)c(=O)n2[C@@H]2CN(S(=O)(=O)c3ccc(C)cc3)C[C@]12O	u	u	22µM*	u	x	21µM*
CCN(CC)C(=O)c1ccc(-c2nnc(Nc3ccc(C(=O)N(C)C)cc3)c3ccccc23)cc1	-16%	u	-21%	u	x	16µM*
Cc1ccc2[nH]c(CNC(=O)C3CCCCC3)cc2c1	-10%	14%	2%	1	x	-6%
COCCN1C(=O)c2[nH]nc(-c3ccccc3O)c2C1c1ccc(OC)cc1 (stereo not given)	5%	-4%	6%	-24	4%	-20%
CN(C)S(=O)(=O)c1cccc(NC(=O)c2ccc(S(=O)(=O)N3CCCCC3)cc2)c1	-20%	u	-19%	2	x	u
COCCNC(=S)N/N=C(\C)c1ccc2cc(OC)ccc2c1	u	13µM*	-21%	-88*	-3%	26µM*
COc1cccc(CNC(=O)CN(c2ccc(C)cc2)S(=O)(=O)N(C)C)c1OC	-4%	-14%	-5%	x	1%	-17%
CCNC(=S)NNC(=O)c1cc(-c2ccc(OC)cc2)nc2ccccc12	-3%	3.7µM*	7.9µM*	-4	11%	4.1µM*
O=C(N/N=C/c1cccs1)c1cc(-c2ccc(Cl)s2)[nH]n1	u	-13%	-36%	u	u	u
CCCCCCn1nc(C(=O)N(CCOC)c2c(N)n(CCCC)c(=O)[nH]c2=O)c2ccccc2c1=O	3%	-29%	-2%	2	x	u
O=C(NCCNCCO)C1(C(F)(F)F)CC(CCc2ccccc2)CCCO1 (stereo not given)	4µM*	x	-22%	x	7%	x
CC(C)(C)c1ccc(CC(=O)N2CCC2(C)C(=O)Nc2cnc3ccccc3c2)cc1 (stereo not given)	u	21µM*	-38%	-10	x	12µM*
COC(=O)c1cccnc1-n1c(=O)c2cccnc2n(CC(=O)Nc2ccccc2F)c1=O	3%	-2%	-21%	x	9%	-8%
COc1ccc(-n2nnnc2C(c2ccnc3ccccc23)N2CCN(C/C=C/c3ccccc3)CC2)cc1 (stereo not given)	u	7.3µM*	-23%	u	x	4.6µM*
Cc1oc(-c2cccc(Cl)c2)nc1CN1CCC(C(=O)N2CCN(c3ccccn3)CC2)CC1	2%	23µM*	-18%	10	x	18µM*
CN(Cc1ccccc1)C(=O)CC(c1ccccc1)c1cc(Cl)ccc1O (stereo not given)	16µM*	23µM*	-100%	-29	4%	21µM*
COC(=O)[C@@]1(Cc2ccc(OC)cc2)[C@@H]2[C@@H](CC(=O)[C@H]2CC(=O)C(=O)N2CCCC2)CN1C(=O)c1ccccc1	x	x	x	x	7%	x
O=C1Nc2ccc(Cl)cc2[C@@](C#CC2CC2)(C(F)(F)F)O1	x	u	x	x	3%	17µM*
O=C(Nc1ccc(OC(F)(F)F)cc1)C1CCCN(C(=O)c2ccc(Cl)cc2)C1 (stereo not given)	u	16µM*	-28%	-28	1%	12µM*
S=C(NCc1ccccc1)Nc1ccc(Cl)cc1	u	-29%	-31%	u	3%	u
SMILES	TGFb SMAD3 inh	TDP1 cell CPT	HepG2 tox	IL1B secr inh	TDP1 block	DT40 TDP1 no CPT
O=C(COc1ccc(S(=O)(=O)NC2CCCCC2)cc1Cl)NCc1ccc2c(c1)OCO2	-20%	u	6%	5	-2%	u
O=C(NCCCN1CCOCC1)c1cccc(S(=O)(=O)N2CCN(c3ccccc3)CC2)c1	u	-7%	-3%	3	-12%	-11%
Cn1c(SCC(=O)Nc2nc3ccccc3s2)ncc(C(=O)Nc2ccc(Cl)cc2)c1=O	-6%	-8%	-3%	x	8%	0%
CC(C)c1cccc(-c2ccc3c(c2)S(=O)(=O)c2cccc(C(=O)NCc4ccccc4)c2C3=O)c1	0%	u	-23%	18	1%	23µM*
CC(C)C[C@H](NC(=O)[C@@H]1Cc2c([nH]c3ccccc23)C2c3ccccc3C(=O)N21)C(=O)NCC1CCCO1 (stereo not given in full)	-19%	16µM*	-5%	-20	x	u
CC(=O)Nc1sc2c(c1CN1CCN(c3ccc(F)cc3)CC1)CCCC2	2%	u	-31%	-10	9%	15µM*
O=c1cc(-c2ccccc2)nc(SCc2nc(-c3cccc(C(F)(F)F)c3)no2)[nH]1	-25%	-6%	9%	x	3%	6%
Cc1cn2c(=O)cc(COc3cccc(NC(=O)c4ccc(C(C)(C)C)cc4)c3)nc2s1	u	16µM*	4%	x	4%	16µM*
Cc1ccc(NC(=O)COC(=O)c2ccccc2OCC(=O)Nc2ccc(Br)cc2)c(Br)c1	x	-14%	x	x	x	-21%
COc1ccc(NC(=O)CSc2nc3ccsc3c(=O)n2CCC(=O)O)cc1	-3%	2%	6%	11	x	27%
C#CCOc1ccc(-c2nnc(Nc3ccc(NC(C)=O)cc3)c3ccccc23)cc1	-15%	u	-25%	x	x	16µM*
CCOC(=O)C1CCN(C(c2ccccc2)c2c(O)cc(C)n(Cc3ccco3)c2=O)CC1 (stereo not given)	-4%	-2%	5%	x	0%	-5%
CC(=O)c1c(C)oc2ccc(N(C(C)=O)S(=O)(=O)c3ccc(F)cc3C)cc12	2%	12µM*	4%	-7	2%	16µM*
Cc1ccccc1OCc1nc2ccccc2[nH]1	0%	23µM*	-62%	18	-8%	16µM*

Assay outcomes deposited in PubChem by National Center for Advancing Translational Sciences (NCATS).
